High-throughput results deposited in PubChem BioAssay by National Center for Advancing Translational Sciences (NCATS).
D1 agonist – Allosteric Agonists of the Human D1 Dopamine Receptor: qHTS; HEK293 T-REx D1 cells, calcium flux, agonist mode; D(1A) dopamine receptor (Homo sapiens), P21728; AID 504660, 2011; activation, % at 2 µM; 1% of 360,000 active; note: 0% is about no effect
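Inducible HEK293 T-REx D1 cells, force-coupled to calcium signalling, were plated at 4000 cells/well with tetracycline and held overnight at 30 C. After no-wash calcium dye loading, compound-evoked calcium rise over 180 s flagged agonists.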
D1 potentiator – Potentiators of Human D1 Dopamine Receptor: qHTS; potentiation, % at 10 µM; AID 504651, 2011; 0.036% of 360,000 active; HEK293 TREx D1 cells, calcium flux, dopamine EC20 potentiation; D(1A) dopamine receptor (Homo sapiens), P21728; in the data active = potentiation above about 30%; note: 0% is about no effect
TRHR PAM – qHTS for Small Molecule Agonists and Allosteric Enhancers of Human TRH Receptor: Primary Screen for Enhancers; Thyrotropin-releasing hormone receptor (Homo sapiens), P34981; TRHR cells, fluo-8 calcium fluorescence, EC20 TRH enhancement; 0.66% of 360,000 active; enhancement, % at 2 µM; in the data active = enhancement above about 30%; note: 0% is about no effect
Target sequence (P34981 whole entry, looked up): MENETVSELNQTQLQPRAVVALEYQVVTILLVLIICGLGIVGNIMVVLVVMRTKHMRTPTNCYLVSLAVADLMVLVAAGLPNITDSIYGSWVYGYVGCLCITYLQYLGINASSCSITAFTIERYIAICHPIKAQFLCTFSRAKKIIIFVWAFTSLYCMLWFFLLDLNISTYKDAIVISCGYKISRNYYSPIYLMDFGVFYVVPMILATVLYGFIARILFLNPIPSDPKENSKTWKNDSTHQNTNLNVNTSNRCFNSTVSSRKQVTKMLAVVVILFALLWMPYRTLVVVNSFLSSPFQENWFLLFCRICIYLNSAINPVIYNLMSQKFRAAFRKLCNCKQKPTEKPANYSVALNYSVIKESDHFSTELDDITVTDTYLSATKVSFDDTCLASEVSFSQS
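TRHR-expressing cells loaded with fluo-8 calcium dye were read kinetically (ex 480/em 530) during compound addition, then stimulated with an EC20 of TRH (10 nM final). Enhancement of the Gq-mediated intracellular calcium response was scored.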
TRHR ag – qHTS for Small Molecule Agonists and Allosteric Enhancers of Human TRH Receptor: Primary Screen for Agonists; Thyrotropin-releasing hormone receptor (Homo sapiens), P34981; TRHR cells, calcium flux fluo-8, FDSS agonist mode; activation, % at 2 µM; 0.18% of 360,000 active; note: 0% is about no effect
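In this calcium-flux screen, cells bearing human TRHR are dye-loaded with fluo-8, baselined for 10 cycles, then exposed to library compounds; positive kinetic calcium responses during the agonist phase mark hits, with TRH as control.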
D1 antag – Antagonist of Human D 1 Dopamine Receptor: qHTS | D(1A) dopamine receptor (Homo sapiens), P21728 | HEK293 TREx D1 cells, calcium flux, dopamine EC80; stronger effect = lower value | activity change, negative = inhibition, % at 10 µM | 3.2% of 360,000 active | AID 504652, 2011; in the data active = activity change below about -30%; note: % is set by controls: 0 for no effect and ±100 for the full control effect
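Antagonism measured as reduced calcium response to an EC80 dopamine addition following 180 s compound pre-read; cells were inducible HEK293 Trex D1 plated overnight at 30 C, read kinetically at 1 cycle/sec.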
An asterisk follows results filed as active; . = not tested or not shown; ! = not confirmed by another sample. In the library only some 4.7% were active in any assay of this set; here they are far more common. Cut-off read from the data, not from the text of the source, unless noted: active = activation above about 30%; inactive = the rest.

SMILES | D1 agonist | D1 potentiator | TRHR PAM | TRHR ag | D1 antag
C(=N\N1CCN(Cc2ccccc2)CC1)/c1ccc(-c2ccccc2)cc1 | 1.1 | -6.7 | 0.5 | 0.5 | .
C=C1/C(=C\C=C2/CCC[C@]3(C)[C@@H]([C@H](C)CCCC(C)(C)O)CC[C@@H]23)C[C@@H](O)C[C@@H]1O | 25.8 | 5.8 | 2.5 | 1.0 | 47.4
CSc1c(C#N)c(N)nc2sc(C(=O)c3ccccc3)c(N)c12 | 37.3* | 0.3 | 3.4 | 8.6 | -11.3
CC(C)c1ccc(NC(=O)CCS(=O)(=O)c2ccc(Br)s2)cc1 | 16.1 | -0.9 | -10.1 | -1.8 | -8.7
Fc1ccc(N2CCN(c3nc(CN4CCOCC4)nc4scc(-c5ccccc5)c34)CC2)cc1 | 4.5 | -2.4 | -7.5 | -0.5 | -45.9*
CC(C)c1ccc(OCCCCN2CCCCC2)cc1 | 11.6 | 5.2 | 3.2 | 2.0 | 6.1
c1ccc2c(CNc3ccc(CNc4ncn[nH]4)cc3)cccc2c1 | 10.7 | -6.5 | -11.1 | 0.7 | -45.8*
Cc1ccc(CNC(=O)C2CCC(=O)N2Cc2ccc(C)cc2)cc1 (stereo not drawn) | 0.9 | -4.1 | 0.7 | 0.3 | -40.2*
COCCCNC(=O)c1cc2c(=O)n3cccc(C)c3nc2s1 | 0.2 | -3.3 | -3.6 | -0.6 | -32.8*!
CCOc1ccc(N(CC)S(=O)(=O)N2CCCC(C(=O)Nc3ccc(OC)c(OC)c3)C2)cc1 (stereo not drawn) | 4.2 | -3.5 | 13.1 | -1.7 | -11.6
O=C(NCCc1ccc(C(F)(F)F)cc1)C1CCC(=O)N(CCCN2CCCC2=O)C1 (stereo not drawn) | -0.1 | -8.8 | 4.6 | 0.0 | -40.5*
O=C(N1CCOCC1)C12CC3CC(C1)CC(C(=O)N1CCOCC1)(C3)C2 | 2.8 | -0.1 | -2.9 | 2.7 | -6.6
Cn1nc(C(F)(F)F)c(-c2cccc(C(F)(F)F)c2)c1NC(=O)Nc1ccc(F)cc1 | 16.8 | -2.5 | -5.5 | 0.9 | -30.7*
Cc1cc2oc(C(=O)Nc3cccc(-c4nc5ccccc5o4)c3)c(C)c2cc1C | 53.9* | -1.4 | 2.6 | -0.9 | -4.3
O=C(NCC(c1ccco1)S(=O)(=O)c1cccs1)c1ccc(F)c(F)c1 (stereo not drawn) | 1.4 | -1.1 | 23.3 | -0.2 | .
CC(OC(=O)CN1C(=O)NC2(CCCC2)C1=O)C(=O)Nc1cccc(Cl)c1Cl (stereo not drawn) | 1.4 | -10.7 | 1.7 | 0.7 | -51.2*
O=S1(=O)CC/C(=N/Nc2ccccn2)c2cc(F)ccc21 | 0.4 | -0.6 | -4.2 | 0.3 | 0.2
COc1cc(/C=C(\C#N)c2nc3ccccc3[nH]2)cc(OC)c1O | 109.1* | -1.2 | 7.6 | 64.8* | -1.6
Cc1cc(C(=O)NC2CCCc3c2cnn3-c2cccc(C)c2C)n(C)n1 (stereo not drawn) | 9.2 | 0.7 | 1.2 | -1.0 | -25.9
COCCN1CC(CNC(=O)c2cc(COc3ccccc3SC)on2)CC1=O (stereo not drawn) | 1.9 | -0.2 | -1.3 | -1.0 | 10.0
O=C(Cn1cnc2nc3c(cc2c1=O)CCCC3)N1CCN(c2ccccc2)CC1 | 1.1 | -0.8 | 31.8* | 0.4 | 0.8
COc1cccc2cc(C(=O)CS(=O)(=O)c3ccc(Cl)cc3)c(=O)oc12 | 2.9 | 1.8 | 34.0* | 0.8 | 34.3
COc1ccccc1NC(=O)C(OC(=O)CNC(=O)c1ccccc1)c1ccccc1 (stereo not drawn) | 0.3 | -5.2 | -4.9 | -1.8 | 21.1
COc1ccc(NC(=O)c2cc(S(=O)(=O)N3CCCCC3)cn2C)cc1Cl | 0.2 | -2.9 | 5.4 | -0.4 | 13.5
CCCCOc1ccc(C(=O)N2CCCC2)cc1 | 0.4 | -2.8 | 1.3 | -1.0 | 15.1
SMILES | D1 agonist | D1 potentiator | TRHR PAM | TRHR ag | D1 antag
Cc1ccc(NC(=O)c2c(NC(=O)c3ccccc3)sc3c2CCC3)cc1 | -1.7 | 0.1 | -6.7 | -0.2 | -10.7
Cc1ccc(Cl)cc1N(C)C(=O)c1noc2c1CCCCC2 | 0.3 | 1.6 | 8.3 | -0.6 | -9.5
COc1ccc(OC)c(S(=O)(=O)N2CCN(Cc3ccccc3)CC2)c1 | 6.2 | -0.4 | 30.5* | 0.0 | 0.3
COC(=O)c1cc(S(=O)(=O)N2CCN(c3ccc(C(C)=O)cc3)CC2)c[nH]1 | 5.0 | 1.0 | 2.3 | -0.3 | -32.2*
O=C(Cc1ccccc1)N/N=C/c1cc2c(cc1Cl)OCO2 | 16.0 | -11.0 | 11.7 | -0.1 | -40.2*
Cc1ccc(C)c(NC(=O)C(Cc2ccccc2)N2Cc3ccccc3C2=O)c1 (stereo not drawn) | 0.3 | 0.5 | -2.5 | -0.5 | -2.0
COc1cccc(CNCCCSc2nnnn2C)c1OC | 1.0 | -0.9 | 4.2 | 0.0 | 10.0
CC(C(=O)NC(C)(C)C)N1C(=O)c2cccc3cccc(c23)C1=O (stereo not drawn) | 1.0 | -4.2 | -22.2 | -0.7 | -71.4*
CN1C(=O)/C(=C/c2cccc(Cl)c2)Sc2ccc(C(=O)N3CCCC3)cc21 | 8.1 | 3.6 | 23.1 | 0.1 | -35.9*
Cc1ccc(NC(=O)CCN2C(=O)NC3(CCCC3)C2=O)c(C)c1 | 1.8 | -14.4 | -6.3 | -0.5 | -33.6*
Cc1ccc(CN(C(=O)COc2c(C)cccc2C)C2CCS(=O)(=O)C2)o1 (stereo not drawn) | -2.4 | 2.2 | -4.7 | -0.5 | -42.8*
O=C(C1CCN(S(=O)(=O)c2ccccc2F)CC1)N1CCCC1 | 1.0 | 4.6 | 7.4 | 0.6 | 3.0
Cc1ccc(Nc2nnc(C3C(=O)N(C)C4(C)CC3c3cc(Br)ccc3O4)s2)cc1 (stereo not drawn) | 35.7* | 8.7 | 2.9 | 0.0 | 8.3
Cn1c(=O)c(=O)n(C)c2cc(S(=O)(=O)CCC(=O)Nc3ccc(F)cc3)ccc21 | 0.4 | 1.2 | 0.8 | -0.2 | 18.9
Cc1ccc(NC(=O)NCCN2CCN(c3ccccc3)CC2)cc1Cl | 12.6 | -5.5 | 13.2 | -1.0 | -16.0
CCC(/C=N/NC(=O)c1ccccc1F)CC | 3.9 | -8.7 | -0.6 | 0.4 | -37.2*
CCC(C)N(C(=O)COc1ccc(-c2nnco2)cc1)C1CCS(=O)(=O)C1 (stereo not drawn) | 2.9 | -12.9 | 3.6 | -0.2 | -53.7*
CCN(CC)S(=O)(=O)c1ccc2nc(NC(=O)c3cncc(Br)c3)sc2c1 | 30.6* | -3.5 | -7.8 | 2.2 | -4.8
Cc1ccc(NC(=O)c2cc(N3C(=O)C4CC=CCC4C3=O)ccc2N2CCOCC2)cc1Cl (stereo not drawn) | 1.0 | -0.1 | 38.6* | 1.4 | 7.4
Cc1ccc(/C=C/c2onc(C)c2S(=O)(=O)N2CCC(C(=O)N3CCOc4ccc(C)cc43)CC2)cc1 | 4.9 | -4.6 | 2.2 | 0.7 | 4.2
Cc1cc2c(s1)c1cnn(Cc3c(F)ccc(C)c3Cl)c(=O)c1n2C | 3.5 | 2.8 | -4.7 | 1.1 | -23.2
CN1CCN(c2ccccc2/C=C2/C(=O)Nc3ccccc32)CC1 | 14.5 | -2.6 | -1.5 | 4.9 | -21.0
Cc1ccc(S(=O)(=O)NCCC(=O)OCC(=O)Nc2cccc(Cl)c2)cc1 | 7.3 | -4.6 | -5.5 | -0.2 | -42.3*
